Results from PubChem BioAssay (EPA / NIEHS).
Activity calls are given as the source filed them. Rule for the calls: active = hit-call score of the fitted dose curve at least 0.9, where 1 is the maximum; inactive = score below 0.9.

Key:
[1] = target: Nuclear respiratory factor 1 (Homo sapiens) (UniProt Q16656); assay: ATG_NRF1_CIS: Attagene CIS-FACTORIAL HepG2 Assay for human Nuclear Respiratory Factor 1 (NRF1) Orphan Gene (AID 2282987); settings: HepG2 NRF1 cis-element reporter, Attagene multiplex; actives raise or lower the signal
Chain of Nuclear respiratory factor 1 (Homo sapiens) (Q16656 whole entry, looked up): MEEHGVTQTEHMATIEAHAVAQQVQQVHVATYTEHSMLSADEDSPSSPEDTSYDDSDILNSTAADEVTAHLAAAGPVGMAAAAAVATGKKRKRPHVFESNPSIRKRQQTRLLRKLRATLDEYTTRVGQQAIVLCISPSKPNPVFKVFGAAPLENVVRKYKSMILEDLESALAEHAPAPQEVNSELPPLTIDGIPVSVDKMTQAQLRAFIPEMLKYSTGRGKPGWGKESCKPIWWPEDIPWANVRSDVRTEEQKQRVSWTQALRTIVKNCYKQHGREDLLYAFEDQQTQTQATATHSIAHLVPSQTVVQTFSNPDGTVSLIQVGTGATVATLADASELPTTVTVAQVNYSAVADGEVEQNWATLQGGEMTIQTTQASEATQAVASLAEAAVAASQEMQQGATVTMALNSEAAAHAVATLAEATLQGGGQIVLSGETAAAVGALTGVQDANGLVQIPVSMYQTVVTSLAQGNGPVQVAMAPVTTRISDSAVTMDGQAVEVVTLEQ
Outline: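 Reporter mRNA induction or loss in HepG2 cells after 24 h dosing; cis-regulated reporter constructs report endogenous transcription-factor activity. Quantified by RT-PCR/capillary electrophoresis fluorescence, DMSO-referenced.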

[2] = ATG_NFI_CIS: Attagene CIS-FACTORIAL HepG2 Assay for human Nuclear Factor I (NFI) (AID 2282989); settings: HepG2 cis-regulatory reporter, NFI response element transcription; actives raise or lower the signal
Outline: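 Transient MRTU transfection of HepG2 → 24 h chemical dosing → total RNA, oligo(dT) RT → PCR, 6-FAM primer extension, HpaI cut → capillary electrophoresis. Endpoint fitted bidirectionally relative to DMSO.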

[3] = target: Myc proto-oncogene protein (Homo sapiens) (UniProt P01106); assay: ATG_Myc_CIS: Attagene CIS-FACTORIAL HepG2 Assay for human Myelocytomatosis (Myc) Proto-Oncogene Transcription Factor (AID 2282990); settings: HepG2, Attagene cis-reporter transcription factor activity; actives raise or lower the signal
Chain of Myc proto-oncogene protein (Homo sapiens) (P01106 whole entry, looked up): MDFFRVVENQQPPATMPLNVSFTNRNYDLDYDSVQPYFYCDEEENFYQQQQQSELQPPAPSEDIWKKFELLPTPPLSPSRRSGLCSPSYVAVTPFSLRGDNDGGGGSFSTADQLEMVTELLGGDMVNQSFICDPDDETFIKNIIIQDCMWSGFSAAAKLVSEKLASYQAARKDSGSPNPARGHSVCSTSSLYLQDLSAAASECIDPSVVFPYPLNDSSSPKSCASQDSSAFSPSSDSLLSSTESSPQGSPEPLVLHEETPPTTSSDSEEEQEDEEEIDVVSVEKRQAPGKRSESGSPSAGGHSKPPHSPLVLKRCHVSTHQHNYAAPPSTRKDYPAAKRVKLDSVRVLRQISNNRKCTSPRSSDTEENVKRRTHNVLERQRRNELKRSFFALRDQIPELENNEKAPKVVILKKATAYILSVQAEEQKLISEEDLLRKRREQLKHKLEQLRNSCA
Outline: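 HepG2 cells transiently transfected with multiple cis-promoter-driven reporter transcription units, so endogenous TF activity is read. After 24 h compound exposure, reporter mRNA was quantified by RT-PCR, 6-FAM labelling, HpaI digestion and capillary electrophoresis; bidirectional fit versus DMSO.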

[4] = ATG_NF_kB_CIS: Attagene CIS-FACTORIAL HepG2 Assay for human Nuclear Factor Kappa B (NF-kB) (AID 2282991); settings: HepG2 Attagene cis-factorial NF-kB reporter mRNA; actives raise or lower the signal
Outline: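 DMSO served as negative control and baseline for bidirectional curve fitting. Transiently transfected HepG2 cells were dosed for 24 h, then reporter transcripts were measured by RT-PCR with capillary electrophoresis detection.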

[5] = ATG_NRF2_ARE_CIS: Attagene CIS-FACTORIAL HepG2 Assay for human Nuclear Factor Erythroid 2 Related Factor 2 (NFR2) response to Antioxidant Response Elements (ARE) (AID 2282992); settings: HepG2 Attagene ARE/NRF2 reporter, transcription factor activity; actives raise or lower the signal;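 for AC50: reporter mRNA level measured by RT-PCR and capillary electrophoresis fluorescence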
Outline: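 Fluorescence intensity of reporter-specific cDNA fragments, separated by capillary electrophoresis, reflects mRNA induction in transfected HepG2 cells at 24 h. Activity is fitted bidirectionally, DMSO serving as baseline.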

[6] = ATG_Oct_MLP_CIS: Attagene CIS-FACTORIAL HepG2 Assay for human Octamer-Binding Transcription Factor (Oct) (AID 2282993); settings: HepG2 Attagene cis-factorial Oct reporter, mRNA; actives raise or lower the signal
Outline: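 Transient MRTU transfection of HepG2 → 24 h compound treatment → RNA isolation, reverse transcription, PCR → 6-FAM primer extension, HpaI digest → capillary electrophoresis. Activity fitted both directions against DMSO.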

[7] = target: Cellular tumor antigen p53 (Homo sapiens) (UniProt P04637); assay: ATG_p53_CIS: Attagene CIS-FACTORIAL HepG2 Assay for human p53 Transcription Factor (AID 2282994); settings: HepG2 p53 cis-element reporter, Attagene mRNA; actives raise or lower the signal
Chain of Cellular tumor antigen p53 (Homo sapiens) (P04637 whole entry, looked up): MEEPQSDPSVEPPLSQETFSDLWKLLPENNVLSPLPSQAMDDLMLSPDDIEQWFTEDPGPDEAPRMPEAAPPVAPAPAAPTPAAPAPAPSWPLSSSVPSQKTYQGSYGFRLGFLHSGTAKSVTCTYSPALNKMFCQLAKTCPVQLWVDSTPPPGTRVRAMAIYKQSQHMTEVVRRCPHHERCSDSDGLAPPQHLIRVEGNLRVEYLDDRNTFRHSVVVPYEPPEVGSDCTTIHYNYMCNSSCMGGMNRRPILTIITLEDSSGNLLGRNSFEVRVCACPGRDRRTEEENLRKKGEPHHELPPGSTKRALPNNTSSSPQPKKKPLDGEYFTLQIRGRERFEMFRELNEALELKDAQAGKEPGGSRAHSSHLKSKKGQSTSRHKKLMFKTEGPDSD
Outline: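 Transiently transfected HepG2 (multiple cis reporter transcription units); exposure 24 h; reporter RNA via RT-PCR, 6-FAM extension, 2 h HpaI digest at 37 C, CE detection; DMSO baseline.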

[8] = BSK_3C_TissueFactor: BioMAP Diversity Plus: 3C Assay for Tissue Factor Biomarker Activity (AID 2282997); settings: BioMAP 3C HUVEC, tissue factor biomarker readout; actives raise or lower the signal
Outline: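 Cells used were primary human umbilical vein endothelial cells. They were dosed with chemical, and after 24 h Tissue Factor was quantified by ELISA. Curves were fitted bidirectionally with DMSO as baseline.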

[9] = BSK_3C_uPAR: BioMAP Diversity Plus: 3C Assay for Urokinase-type plasminogen activator receptor (uPAR) Biomarker Activity (AID 2282998); settings: BioMAP 3C HUVEC, uPAR biomarker ELISA; actives raise or lower the signal
Outline: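 ELISA readout of uPAR on human vascular endothelium (umbilical vein primary cells), taken 24 h after chemical dosing. Increases and decreases are both fitted relative to DMSO vehicle.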

[10] = BSK_3C_VCAM1: BioMAP Diversity Plus: 3C Assay for Vascular cell adhesion molecule 1 (VCAM1) Biomarker Activity (AID 2282999); settings: BioMAP 3C HUVEC, VCAM1 ELISA, cytokine-stimulated; actives raise or lower the signal
Outline: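 Vascular primary endothelium (human umbilical vein) was exposed to chemicals and assayed 24 h later. VCAM-1 levels came from ELISA, with DMSO serving as baseline for bidirectional fitting.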

In the case of CC1CCC(C(C)(C)S)C(=O)C1 (stereo not drawn), the outcome [1] was “inactive”, the outcome [2] was “inactive” and the outcome [3] was “inactive”. For the same molecule, the outcome [4] was “inactive”, the outcome [5] was “inactive” and the outcome [6] was “inactive”. For the same molecule, the outcome [7] was “inactive”.

For CCCC(C)C(=O)OCC (stereo not drawn), the outcome [1] was “inactive”, the outcome [2] was “inactive” and the outcome [3] was “inactive”. The outcome [4] was “inactive”, the outcome [5] was “inactive” and the outcome [6] was “inactive”. The outcome [7] was “inactive”, the outcome [8] was “inactive” and the outcome [9] was “inactive”. For the same molecule, the outcome [10] was “inactive”.

With CC(C=O)c1ccccc1 (stereo not drawn) the outcome [1] was “inactive”, the outcome [2] was “inactive” and the outcome [3] was “inactive”. For the same molecule, the outcome [4] was “inactive”, the outcome [5] was “inactive” and the outcome [6] was “inactive”. For the same molecule, the outcome [7] was “inactive”.

With OCCCc1ccccc1 the outcome [1] was “inactive”, the outcome [2] was “inactive” and the outcome [3] was “inactive”. For the same molecule, the outcome [4] was “inactive”, the outcome [5] was “inactive” and the outcome [6] was “inactive”. For the same molecule, the outcome [7] was “inactive”.

In the case of CC(=O)OC(C)c1ccccc1 (stereo not drawn), the outcome [1] was “inactive”, the outcome [2] was “inactive” and the outcome [3] was “inactive”. For the same molecule, the outcome [4] was “inactive”, the outcome [5] was “inactive” and the outcome [6] was “inactive”. The outcome [7] was “inactive”.

In the case of Cc1c[nH]c(=O)[nH]c1=O, the outcome [1] was “inactive”, the outcome [2] was “inactive” and the outcome [3] was “inactive”. For the same molecule, the outcome [4] was “inactive”, the outcome [5] was “inactive” and the outcome [6] was “inactive”. The outcome [7] was “inactive”.

With O=C(C=Cc1ccccc1)OCCc1ccccc1 the outcome [1] was “inactive”, the outcome [2] was “inactive” and the outcome [3] was “inactive”. The outcome [4] was “inactive”, the AC50 [5] was 20.4 µM (active) and the outcome [6] was “inactive”. For the same molecule, the outcome [7] was “inactive”.

For CCc1occc(=O)c1O, the outcome [1] was “inactive”, the outcome [2] was “inactive” and the outcome [3] was “inactive”. The outcome [4] was “inactive”, the outcome [5] was “inactive” and the outcome [6] was “inactive”. For the same molecule, the outcome [7] was “inactive”.

In the case of CC(C)=CCl, the outcome [1] was “inactive”, the outcome [2] was “inactive” and the outcome [3] was “inactive”. The outcome [4] was “inactive”, the outcome [5] was “inactive” and the outcome [6] was “inactive”. The outcome [7] was “inactive”.

In the case of CC(=O)CCC=C(C)C, the outcome [1] was “inactive”, the outcome [2] was “inactive” and the outcome [3] was “inactive”. The outcome [4] was “inactive”, the outcome [5] was “inactive” and the outcome [6] was “inactive”. For the same molecule, the outcome [7] was “inactive”.

In the case of CCc1cccc(C)c1N, the outcome [1] was “inactive”, the outcome [2] was “inactive” and the outcome [3] was “inactive”. The outcome [4] was “inactive”, the outcome [5] was “inactive” and the outcome [6] was “inactive”. For the same molecule, the outcome [7] was “inactive”.

With CC(C)(O)Cc1ccccc1 the outcome [1] was “inactive”, the outcome [2] was “inactive” and the outcome [3] was “inactive”. For the same molecule, the outcome [4] was “inactive”, the outcome [5] was “inactive” and the outcome [6] was “inactive”. For the same molecule, the outcome [7] was “inactive”.

With CCCCCCCCCCCCCC(=O)OC(C)C the outcome [1] was “inactive”, the outcome [2] was “inactive” and the outcome [3] was “inactive”. The outcome [4] was “inactive”, the outcome [5] was “inactive” and the outcome [6] was “inactive”. For the same molecule, the outcome [7] was “inactive”.

For CCCC/C=C/C=C\C=O, the outcome [1] was “inactive”, the outcome [2] was “inactive” and the outcome [3] was “inactive”. The AC50 [4] was 63.8 µM (active), the AC50 [5] was 41.3 µM (active) and the outcome [6] was “inactive”. The AC50 [7] was 165 µM (active).

In the case of CCOC(=O)C1=NN(c2ccc(Cl)cc2Cl)C(C)(C(=O)OCC)C1 (stereo not drawn), the outcome [1] was “inactive”, the outcome [2] was “inactive” and the outcome [3] was “inactive”. For the same molecule, the outcome [4] was “inactive”, the outcome [5] was “inactive” and the outcome [6] was “inactive”. For the same molecule, the outcome [7] was “inactive”, the outcome [8] was “inactive” and the outcome [9] was “inactive”. For the same molecule, the outcome [10] was “inactive”.

In the case of CCC(C)c1ccccc1 (stereo not drawn), the outcome [1] was “inactive”, the outcome [2] was “inactive” and the outcome [3] was “inactive”. For the same molecule, the outcome [4] was “inactive”, the outcome [5] was “inactive” and the outcome [6] was “inactive”. For the same molecule, the outcome [7] was “inactive”.

With COc1nccnc1CC(C)C the outcome [1] was “inactive”, the outcome [2] was “inactive” and the outcome [3] was “inactive”. For the same molecule, the outcome [4] was “inactive”, the outcome [5] was “inactive” and the outcome [6] was “inactive”. For the same molecule, the outcome [7] was “inactive”.

For CC1(C)C(=O)N(CO)C(=O)N1CO, the outcome [1] was “inactive”, the outcome [2] was “inactive” and the outcome [3] was “inactive”. For the same molecule, the outcome [4] was “inactive”, the AC50 [5] was 26.1 µM (active) and the outcome [6] was “inactive”. The outcome [7] was “inactive”.

In the case of CCCCCCOc1ccc(N)cc1, the AC50 [1] was 100 µM (active), the outcome [2] was “inactive” and the outcome [3] was “inactive”. The outcome [4] was “inactive”, the AC50 [5] was 100 µM (active) and the outcome [6] was “inactive”. The outcome [7] was “inactive”.

With CC/C=C\CCOC(=O)c1ccccc1O the outcome [1] was “inactive”, the outcome [2] was “inactive” and the outcome [3] was “inactive”. For the same molecule, the outcome [4] was “inactive”, the AC50 [5] was 100 µM (active) and the outcome [6] was “inactive”. The AC50 [8] was 25.4 µM (active), the AC50 [9] was 31.8 µM (active) and the AC50 [10] was 30.1 µM (active).

In the case of Oc1ccccc1Cc1ccccc1O, the outcome [1] was “inactive”, the outcome [2] was “inactive” and the outcome [3] was “inactive”. The outcome [4] was “inactive”, the AC50 [5] was 40.7 µM (active) and the AC50 [6] was 134 µM (active). For the same molecule, the outcome [8] was “inactive”, the outcome [9] was “inactive” and the outcome [10] was “inactive”.

In the case of COC(Cc1ccccc1)OC, the outcome [1] was “inactive”, the outcome [2] was “inactive” and the outcome [3] was “inactive”. For the same molecule, the outcome [5] was “inactive” and the outcome [6] was “inactive”.

In the case of CC(CCC(=O)O)(c1ccc(O)cc1)c1ccc(O)cc1, the outcome [1] was “inactive”, the outcome [2] was “inactive” and the outcome [3] was “inactive”. For the same molecule, the outcome [4] was “inactive”, the outcome [5] was “inactive” and the outcome [6] was “inactive”. For the same molecule, the outcome [8] was “inactive”, the outcome [9] was “inactive” and the outcome [10] was “inactive”.

With CCN1CN(CC)CN(CC)C1 the outcome [1] was “inactive”, the AC50 [2] was 162 µM (active) and the outcome [3] was “inactive”. For the same molecule, the outcome [4] was “inactive”, the outcome [5] was “inactive” and the AC50 [6] was 159 µM (active). The outcome [8] was “inactive”, the outcome [9] was “inactive” and the outcome [10] was “inactive”.

For CC12CCC(CC1)C(C)(C)O2, the outcome [1] was “inactive”, the outcome [2] was “inactive” and the outcome [3] was “inactive”. For the same molecule, the outcome [5] was “inactive” and the outcome [6] was “inactive”.

For COC(=O)c1ccccc1C, the outcome [1] was “inactive”, the outcome [2] was “inactive” and the outcome [3] was “inactive”. For the same molecule, the outcome [5] was “inactive” and the outcome [6] was “inactive”.

For CCCCCCCO, the outcome [1] was “inactive”, the outcome [2] was “inactive” and the outcome [3] was “inactive”. The outcome [4] was “inactive”, the outcome [5] was “inactive” and the outcome [6] was “inactive”. The outcome [8] was “inactive”, the outcome [9] was “inactive” and the outcome [10] was “inactive”.

In the case of O=C(Cl)c1c(Cl)c(Cl)c(C(=O)Cl)c(Cl)c1Cl, the outcome [1] was “inactive”, the outcome [2] was “inactive” and the outcome [3] was “inactive”. For the same molecule, the outcome [4] was “inactive”, the outcome [5] was “inactive” and the outcome [6] was “inactive”. For the same molecule, the outcome [8] was “inactive”, the outcome [9] was “inactive” and the outcome [10] was “inactive”.
